Laboratory results taken from PubChem BioAssay AID2284128 (EPA ToxCast).
The source made the active and inactive calls. Rule for the calls: active = hit-call score of the fitted dose curve at least 0.9, where 1 is the maximum; inactive = score below 0.9.

The compounds below were run against human Phosphatase (PTEN), PTEN (gene 5728) (UniProt P60484) (assay: ERF_TW_ENZ_hPTEN: Eurofins (ERF) Enzymatic LeadHunter Assay for human Phosphatase (PTEN)).
Procedure: ERF_TW_ENZ_hPTEN is a biochemical, single-readout assay that uses extracted gene-proteins in a cell-free assay. Measurements were taken 1 hour after chemical dosing in a 96-well plate. See PTEN Human Phosphatase Enzymatic Assay, Panlabs.ERF_TW_ENZ_hPTEN is an assay component calculated from the ERF_TW_ENZ_hPTEN assay. It is designed to measure enzyme activity using a type of enzyme reporter as detected by fluorescence intensity with spectrophotometry technology.Data from the assay component ERF_TW_ENZ_hPTEN was analyzed at the assay endpoint, ERF_TW_ENZ_hPTEN, in the positive analysis fitting direction relative to DMSO as the negative control and baseline of activity. Using a type of enzyme reporter, loss-of-signal activity can be used to understand changes in enzymatic activity as they relate to gene PTEN. To generalize the intended target to other relatable targets, this assay endpoint is annotated to the phosphatase intended target family, where the subfamily is dual-specific phosphatase.
Human recombinant phosphatase PTEN expressed in E. coli is used. Test compound and/or vehicle is preincubated with 2 ug/ml enzymedouble dagger for 15 minutes at 37C in modified Tris-HCl buffer pH 8.5. The reaction is initiated by addition of 100 uM DiFMUP for 60 minutes. Determination of the amount of DiFMU formed is read spectrofluorimetrically at 358 nm/450 nm. […]

human Phosphatase (PTEN), PTEN (gene 5728), sequence (P60484 whole entry, looked up): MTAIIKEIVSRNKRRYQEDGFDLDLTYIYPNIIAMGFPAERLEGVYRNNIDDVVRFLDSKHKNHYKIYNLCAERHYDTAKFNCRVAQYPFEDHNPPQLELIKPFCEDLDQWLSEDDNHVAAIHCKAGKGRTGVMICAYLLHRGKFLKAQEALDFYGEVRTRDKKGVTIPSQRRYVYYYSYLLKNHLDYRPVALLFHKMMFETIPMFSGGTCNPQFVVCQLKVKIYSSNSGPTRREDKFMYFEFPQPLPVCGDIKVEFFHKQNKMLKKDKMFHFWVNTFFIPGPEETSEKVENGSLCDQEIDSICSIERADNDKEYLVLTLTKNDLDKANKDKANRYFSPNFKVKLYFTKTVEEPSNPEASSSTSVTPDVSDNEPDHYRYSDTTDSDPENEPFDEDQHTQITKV

| Structure (SMILES) | AC50 |
| --- | --- |
| O=C(/C=C/c1ccc(O)cc1)CC(=O)/C=C/c1ccc(O)cc1 | 5 µM (active) |
